{
  "source": "PubChem BioAssay AID1159580",
  "about": "(chemical genetic matrix, 2015)",
  "test": "chemical genetic growth profiling, strain panel (AID 1159580);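 further: tested at 20 µM; growth read once vehicle control cultures reached saturation at 30 °C; 1 = growth at the plate median or of vehicle wells; lower values mean less growth of the strain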",
  "details": "S. cerevisiae deletion strains, growth OD",
  "note": "Values joined by “and” are separate entries in the source; they are usually repeats but may differ in a detail not shown here. Equal entries are not always repeated. The campaign covered roughly 5,500 compounds. About 2,000 (36%) were called active. About 18% were inconclusive and are not listed. The list shows a part of the results. Unmarked numbers belong to inactive results. No stated cut-off is given here; in the data, active means normalized growth mostly below about 0.91 (no sharp cut-off); inconclusive means no clear call, values can overlap the other calls; inactive means mostly above about 0.92.",
  "data": [
    {"smiles": "C#C[C@]1(O)CCC2C3CCC4=C(CCC(=O)C4)C3CC[C@@]21C", "note": "(some centres undefined)", "values": [
      {"measurement": "normalized growth", "setting": "locus YAL021C, strain ccr4, active compounds read low", "value": 0.992},
      {"measurement": "normalized growth", "setting": "locus YAL026C, strain drs2, active compounds read low", "value": 0.942},
      {"measurement": "normalized growth", "setting": "locus YAL030W, strain snc1, active compounds read low", "value": 0.987},
      {"measurement": "normalized growth", "setting": "locus YBL061C, strain skt5, active compounds read low", "value": 0.993},
      {"measurement": "normalized growth", "setting": "locus YBR009C, strain hhf1, active compounds read low", "value": 0.941},
      {"measurement": "normalized growth", "setting": "locus YBR021W, strain FUR4, active compounds read low", "value": 0.977},
      {"measurement": "normalized growth", "setting": "locus YBR023C, strain chs3, active compounds read low", "value": 0.986},
      {"measurement": "normalized growth", "setting": "locus YBR171W, strain sec66, active compounds read low", "value": 0.974},
      {"measurement": "normalized growth", "setting": "locus YBR229C, strain ROT2, active compounds read low", "value": 1.01},
      {"measurement": "normalized growth", "setting": "locus YBR231C, strain swc5, active compounds read low", "value": 1},
      {"measurement": "normalized growth", "setting": "locus YBR279W, strain paf1, active compounds read low", "value": 0.982},
      {"measurement": "normalized growth", "setting": "locus YCL011C, strain gbp2, active compounds read low", "value": 0.98},
      {"measurement": "normalized growth", "setting": "locus YCL016C, strain dcc1, active compounds read low", "value": 0.994},
      {"measurement": "normalized growth", "setting": "locus YCL029C, strain bik1, active compounds read low", "value": 1.01},
      {"measurement": "normalized growth", "setting": "locus YCL061C, strain MRC1, active compounds read low", "value": 0.971},
      {"measurement": "normalized growth", "setting": "locus YCL069W, strain vba3, active compounds read low", "value": 0.973},
      {"measurement": "normalized growth", "setting": "locus YCR088W, strain abp1, active compounds read low", "value": 0.986},
      {"measurement": "normalized growth", "setting": "locus YDL005C, strain med2, active compounds read low", "value": 0.982},
      {"measurement": "normalized growth", "setting": "locus YDL035C, strain GPR1, active compounds read low", "value": 0.964},
      {"measurement": "normalized growth", "setting": "locus YDL040C, strain nat1, active compounds read low", "value": 0.989},
      {"measurement": "normalized growth", "setting": "locus YDL074C, strain BRE1, active compounds read low", "value": 1.03},
      {"measurement": "normalized growth", "setting": "locus YDL101C, strain DUN1, active compounds read low", "value": 1},
      {"measurement": "normalized growth", "setting": "locus YDL134C, strain PPH21, active compounds read low", "value": 0.981},
      {"measurement": "normalized growth", "setting": "locus YDL185W, strain tfp1, active compounds read low", "value": 1},
      {"measurement": "normalized growth", "setting": "locus YDL192W, strain arf1, active compounds read low", "value": 1.01},
      {"measurement": "normalized growth", "setting": "locus YDR001C, strain nth1, active compounds read low", "value": 0.983},
      {"measurement": "normalized growth", "setting": "locus YDR069C, strain doa4, active compounds read low", "value": 0.97},
      {"measurement": "normalized growth", "setting": "locus YDR101C, strain arx1, active compounds read low", "value": 0.984},
      {"measurement": "normalized growth", "setting": "locus YDR137W, strain rgp1, active compounds read low", "value": "0.807 (active)"},
      {"measurement": "normalized growth", "setting": "locus YDR150W, strain NUM1, active compounds read low", "value": 1.03},
      {"measurement": "normalized growth", "setting": "locus YDR159W, strain sac3, active compounds read low", "value": 0.915},
      {"measurement": "normalized growth", "setting": "locus YDR162C, strain NBP2, active compounds read low", "value": 1.02},
      {"measurement": "normalized growth", "setting": "locus YDR195W, strain ref2", "value": 1.07},
      {"measurement": "normalized growth", "setting": "locus YDR297W, strain sur2, active compounds read low", "value": 0.985},
      {"measurement": "normalized growth", "setting": "locus YDR318W, strain mcm21, active compounds read low", "value": 0.98},
      {"measurement": "normalized growth", "setting": "locus YDR334W, strain swr1, active compounds read low", "value": 0.996},
      {"measurement": "normalized growth", "setting": "locus YDR335W, strain msn5, active compounds read low", "value": 0.97},
      {"measurement": "normalized growth", "setting": "locus YDR388W, active compounds read low", "value": 1},
      {"measurement": "normalized growth", "setting": "locus YDR392W, strain spt3, active compounds read low", "value": 0.761},
      {"measurement": "normalized growth", "setting": "locus YDR502C, strain sam2, active compounds read low", "value": 0.985},
      {"measurement": "normalized growth", "setting": "locus YEL003W, strain gim4, active compounds read low", "value": 0.971},
      {"measurement": "normalized growth", "setting": "locus YEL037C, strain rad23, active compounds read low", "value": 0.98},
      {"measurement": "normalized growth", "setting": "locus YEL061C, strain CIN8 (second series), active compounds read low", "value": 0.969},
      {"measurement": "normalized growth", "setting": "locus YEL061C, strain CIN8, active compounds read low", "value": 1.02},
      {"measurement": "normalized growth", "setting": "locus YER015W, strain faa2, active compounds read low", "value": 0.994},
      {"measurement": "normalized growth", "setting": "locus YER016W, strain bim1, active compounds read low", "value": 0.976},
      {"measurement": "normalized growth", "setting": "locus YER110C, active compounds read low", "value": 1},
      {"measurement": "normalized growth", "setting": "locus YER111C, strain swi4, active compounds read low", "value": 1},
      {"measurement": "normalized growth", "setting": "locus YER155C, strain BEM2 (second series), active compounds read low", "value": 0.974},
      {"measurement": "normalized growth", "setting": "locus YER155C, strain BEM2, active compounds read low", "value": 1.02},
      {"measurement": "normalized growth", "setting": "locus YER167W, strain BCK2, active compounds read low", "value": 1.01},
      {"measurement": "normalized growth", "setting": "locus YFR010W, strain ubp6, active compounds read low", "value": 0.98},
      {"measurement": "normalized growth", "setting": "locus YGL078C, strain dbp3, active compounds read low", "value": 0.995},
      {"measurement": "normalized growth", "setting": "locus YGL086W, strain mad1, active compounds read low", "value": 0.99},
      {"measurement": "normalized growth", "setting": "locus YGL167C, strain pmr1, active compounds read low", "value": 0.984},
      {"measurement": "normalized growth", "setting": "locus YGL173C, strain kem1, active compounds read low", "value": 0.957},
      {"measurement": "normalized growth", "setting": "locus YGL227W, strain vid30, active compounds read low", "value": 0.98},
      {"measurement": "normalized growth", "setting": "locus YGL240W, strain doc1, active compounds read low", "value": 0.949},
      {"measurement": "normalized growth", "setting": "locus YGL248W, strain PDE1, active compounds read low", "value": 1},
      {"measurement": "normalized growth", "setting": "locus YGL253W, strain hxk2, active compounds read low", "value": 0.962},
      {"measurement": "normalized growth", "setting": "locus YGR135W, strain pre9, active compounds read low", "value": 0.981},
      {"measurement": "normalized growth", "setting": "locus YGR252W, strain gcn5, active compounds read low", "value": 0.893},
      {"measurement": "normalized growth", "setting": "locus YHR013C, strain ard1, active compounds read low", "value": 0.965},
      {"measurement": "normalized growth", "setting": "locus YHR027C, strain rpn1, active compounds read low", "value": 0.984},
      {"measurement": "normalized growth", "setting": "locus YHR030C, strain SLT2, active compounds read low", "value": "1.03 and 0.904"},
      {"measurement": "normalized growth", "setting": "locus YHR079C, strain IRE1 (second series), active compounds read low", "value": 0.999},
      {"measurement": "normalized growth", "setting": "locus YHR079C, strain IRE1, active compounds read low", "value": 0.873},
      {"measurement": "normalized growth", "setting": "locus YHR094C, strain hxt1, active compounds read low", "value": 0.997},
      {"measurement": "normalized growth", "setting": "locus YHR129C, strain ARP1, active compounds read low", "value": 1.02},
      {"measurement": "normalized growth", "setting": "locus YHR142W, strain chs7, active compounds read low", "value": 0.921},
      {"measurement": "normalized growth", "setting": "locus YHR200W, strain rpn10, active compounds read low", "value": 1},
      {"measurement": "normalized growth", "setting": "locus YIL066C, strain RNR3, active compounds read low", "value": 1.02},
      {"measurement": "normalized growth", "setting": "locus YIL073C, strain SPO22, active compounds read low", "value": 0.968},
      {"measurement": "normalized growth", "setting": "locus YIL125W, strain kgd1, active compounds read low", "value": 1},
      {"measurement": "normalized growth", "setting": "locus YIR030C, strain dcg1, active compounds read low", "value": 1.02},
      {"measurement": "normalized growth", "setting": "locus YJL092W, strain hpr5, active compounds read low", "value": 0.986},
      {"measurement": "normalized growth", "setting": "locus YJL095W, strain BCK1 (second series), active compounds read low", "value": 0.991},
      {"measurement": "normalized growth", "setting": "locus YJL095W, strain BCK1, active compounds read low", "value": "0.979 and 0.922"},
      {"measurement": "normalized growth", "setting": "locus YJL115W, strain asf1, active compounds read low", "value": 0.975},
      {"measurement": "normalized growth", "setting": "locus YJL129C, strain trk1, active compounds read low", "value": 0.884},
      {"measurement": "normalized growth", "setting": "locus YJL134W, strain LCB3, active compounds read low", "value": 1.02},
      {"measurement": "normalized growth", "setting": "locus YJL154C, strain vps35, active compounds read low", "value": 0.97},
      {"measurement": "normalized growth", "setting": "locus YJL164C, strain tpk1, active compounds read low", "value": 0.949},
      {"measurement": "normalized growth", "setting": "locus YJL166W, strain qcr8, active compounds read low", "value": 0.97},
      {"measurement": "normalized growth", "setting": "locus YJL168C, strain set2, active compounds read low", "value": 1},
      {"measurement": "normalized growth", "setting": "locus YJL187C, strain SWE1 (second series), active compounds read low", "value": 1.01},
      {"measurement": "normalized growth", "setting": "locus YJL187C, strain SWE1, active compounds read low", "value": 0.981},
      {"measurement": "normalized growth", "setting": "locus YJR043C, strain POL32, active compounds read low", "value": 1.02},
      {"measurement": "normalized growth", "setting": "locus YJR066W, strain TOR1, active compounds read low", "value": 0.886}
    ]}
  ]
}
